Experimental findings from PubChem BioAssay (Tox21) are described below.

Each structure is given as a SMILES string. “And” between values parts separate entries of the source, which are not always exact repeats. Equal entries are not always repeated. Records with an inconclusive call do not appear. Some compounds were tested as several samples or in several runs, with calls that do not always agree. The source made the active and inactive calls. Unless noted, calls come from the whole dose curve; as a rule, active = well fitted curve in the direction sought with a large enough effect in the repeat runs; inconclusive = weak or mixed curves; inactive = no such curve, though single readings can be large; an effect the other way counts as inactive or inconclusive.

A short description of assay [1]: qHTS assay to identify small molecule agonists of the hypoxia (HIF-1) signaling pathway - cell viability counter screen (AID 1224844; calls by dose curve; note: % is set by controls: 0 for no effect and ±100 for the full control effect; nearly all actives have a fitted effect of over 50% in size). Put shortly:
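Tox21 10K compounds were added to HRE-bla ME-180 cells (0.5% dialyzed FBS) and incubated 17 hrs at 37C; ATP-based CellTiter-Glo luminescence then reported cell viability in the same wells.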

Assay [2] can be described thus: qHTS assay to identify small molecule agonists of H2AX (AID 1224845; active = well fitted activation curve with a large enough effect in the signal ratio in the repeat runs, not every such curve was filed as active; the % refers to the signal ratio; note: potency is the fitted concentration of half-maximal effect). A digest of the protocol: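 Wild-type CHO-K1 cells plated overnight, then exposed 3 hr at 37C to compounds at 15 concentrations (0.76% DMSO). Lysed, then HTRF anti-pH2AX(S139)-cryptate/anti-H2AX-d2 detection after 24 hr at room temperature; emissions 665 and 620 nm.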
(In qHTS, concentration-response curves come from the screen itself.)

A short description of assay [3]: qHTS assay to identify small molecule agonists of H2AX - cell viability counter screen (AID 1224847; calls by dose curve; note: nearly all actives have a fitted effect of over 30% in size; note: potency is the fitted concentration of half-maximal effect). A digest of the protocol:
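Cytotoxicity counter screen in wild-type CHO-K1 cells: a 3 hr compound treatment at 37C across 15 concentrations, followed by CellTiter-Glo luminescence to gauge viable cells.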

Assay [4] in a line: qHTS assay to identify small molecule antagonists of the estrogen related receptor (ERR) signaling pathway from Tox21 library (AID 1224848). Note: potency is the fitted concentration of half-maximal effect; nearly all actives have a fitted effect of over 50% in size. Put shortly: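 Screening used an ERR reporter line supplied by NTP, exposed for 18 h at 37 C to library compounds delivered in DMSO. Signal was luciferase luminescence developed with ONE-Glo at room temperature for 30 min.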
Assay [5] is described as follows: qHTS assay to identify small molecule agonists of the estrogen related receptor (ERR) signaling pathway from Tox21 library (AID 1224849; calls by dose curve; note: % is set by controls: 0 for no effect and ±100 for the full control effect; nearly all actives have a fitted effect of over 15% in size). The following applies: ERR reporter cell line, ONE-Glo luciferase, 18 h; at 92.4 µM (top of the series). A digest of the protocol: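 Agonist signal is luciferase luminescence from an ERR reporter cell line treated 18 h at 37 C with DMSO-dissolved compounds, read 30 min after ONE-Glo addition at room temperature.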

A short description of assay [6]: qHTS RealTime-Glo MT Cell Viability Assay in HepG2 cells - 24 hour (AID 1224867). Note: % is set by controls: 0 for no effect and ±100 for the full control effect; nearly all actives have a fitted effect of over 50% in size. Put shortly: (§1)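 HepG2 cells were seeded at 600 cells/well together with NanoLuc luciferase and a cell-permeant prosubstrate, preincubated 5 h at 37 C/5% CO2, then pin-dosed with compounds in DMSO. Nonlytic luminescence from viable cells was read at each time point.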
Assay [7] in a line: qHTS RealTime-Glo MT Cell Viability Assay in HEK293 cells - 32 hour (AID 1224868). Note: nearly all actives have a fitted effect of over 50% in size. Note: potency is the fitted concentration of half-maximal effect. Put shortly:
(§2)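 HEK293 cells were seeded at 600 cells/well together with NanoLuc luciferase and cell-permeant prosubstrate, preincubated 5 h at 37 C/5% CO2, then given compound in DMSO by pintool. Luminescence from viable-cell prosubstrate reduction was read repeatedly over 40 h.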

Assay [8] is described as follows: A CellTox Green Cytotoxicity Assay to monitor cytotoxicity in HEK293 cells - 0 hour (AID 1224869). A digest of the protocol: (§3)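 Cytotoxicity was tracked continuously in HEK293 cells by a DNA-binding dye excluded from viable cells. Compounds were transferred in DMSO 5 h after seeding; fluorescence was recorded at intervals up to 40 h.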
A short description of assay [9]: qHTS RealTime-Glo MT Cell Viability Assay in HepG2 cells - 40 hour (AID 1224870). Put shortly:
(§4)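 HepG2 cells mixed with RealTime-Glo MT reagents (NanoLuc plus cell-permeant prosubstrate) were seeded at 600 cells/well, incubated 5 h at 37 C/5% CO2, then pinned with compounds in DMSO; nonlytic luminescence tracked viability during 40 h treatment.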

Assay [10] in a line: A CellTox Green Cytotoxicity Assay to monitor cytotoxicity in HEK293 cells - 40 hour (AID 1224871). Note: nearly all actives have a fitted effect of over 45% in size. Note: potency is the fitted concentration of half-maximal effect. Put shortly:
as §3

Assay [11] in a line: qHTS RealTime-Glo MT Cell Viability Assay in HEK293 cells - 16 hour (AID 1224872). Note: nearly all actives have a fitted effect of over 50% in size. Note: potency is the fitted concentration of half-maximal effect. Put shortly: as §2
Assay [12] can be described thus: qHTS RealTime-Glo MT Cell Viability Assay in HepG2 cells - 8 hour (AID 1224873). Note: % is set by controls: 0 for no effect and ±100 for the full control effect; nearly all actives have a fitted effect of over 55% in size. Put shortly: as §4
The nature of assay [13]: qHTS RealTime-Glo MT Cell Viability Assay in HEK293 cells - 40 hour (AID 1224874). For max response: % is set by controls: 0 for no effect and ±100 for the full control effect. Note: nearly all actives have a fitted effect of over 50% in size. Note: potency is the fitted concentration of half-maximal effect. Particulars: RealTime-Glo luminescence; max response: stronger effect = lower value. A digest of the protocol:
(§5)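 Nonlytic bioluminescent viability monitoring. HEK293 at 600 cells/well with reagent; 5 h settle; compound transfer by pintool; plates held at 37 C and read at set time points.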

A short description of assay [14]: A CellTox Green Cytotoxicity Assay to monitor cytotoxicity in HEK293 cells - 24 hour (AID 1224875). Note: % is set by controls: 0 for no effect and ±100 for the full control effect; nearly all actives have a fitted effect of over 45% in size. A digest of the protocol:
as §3

The nature of assay [15]: A CellTox Green Cytotoxicity Assay to monitor cytotoxicity in HepG2 cells - 16 hour (AID 1224876). Note: % is set by controls: 0 for no effect and ±100 for the full control effect; nearly all actives have a fitted effect of over 45% in size. A digest of the protocol: (§6)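 Real-time, homogeneous cytotoxicity readout: dead-cell DNA staining by CellTox Green in HepG2 monolayers, fluorescence measured at timed intervals up to 40 h of continuous compound exposure.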
Assay [16] is described as follows: qHTS RealTime-Glo MT Cell Viability Assay in HepG2 cells - 32 hour (AID 1224877). Note: % is set by controls: 0 for no effect and ±100 for the full control effect; nearly all actives have a fitted effect of over 55% in size. A digest of the protocol:
as §1

Assay [17] is described as follows: A CellTox Green Cytotoxicity Assay to monitor cytotoxicity in HepG2 cells - 40 hour (AID 1224879). Note: nearly all actives have a fitted effect of over 40% in size. Note: potency is the fitted concentration of half-maximal effect. Put shortly: as §6
Assay [18] can be described thus: qHTS RealTime-Glo MT Cell Viability Assay in HEK293 cells - 0 hour (AID 1224880). Note: top concentration of the series differs between compounds; % is set by controls: 0 for no effect and ±100 for the full control effect; nearly all actives have a fitted effect of over 45% in size. Put shortly: as §5
Assay [19] in a line: qHTS assay to identify small molecule agonists of the hypoxia (HIF-1) signaling pathway (AID 1224846; active = well fitted activation curve with a large enough effect in the signal ratio in the repeat runs, not every such curve was filed as active; the % refers to the signal ratio; note: % is set by controls: 0 for no effect and ±100 for the full control effect). A digest of the protocol:
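Steps: seed ME-180 HRE-bla cells (2,000/well, 0.5% dialyzed FBS); incubate 5 hrs at 37C; pin-transfer compounds or DMSO; incubate 17 hrs; add LiveBLAzer B/G substrate CCF4-AM; measure reporter activation by FRET.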

Assay [20] is described as follows: A CellTox Green Cytotoxicity Assay to monitor cytotoxicity in HepG2 cells - 24 hour (AID 1224878). A digest of the protocol:
as §6

In the case of `c1cnc2c(c1)ccc1cccnc12`, the Potency entry in [1], in assay [6], in assay [8], in assay [9], in [12] and in [14] was “inactive” throughout. In addition, the Potency result in [15], in assay [16] and in [18] was “inactive” throughout. In addition, the Potency is 6.35 µM (active) in assay [2]; 80.8 µM (active) and inactive in assay [3]; 1.23 µM (active) and 1.09 µM (active) and 1.54 µM (active) in [4]; 3.5 µM (active) and 7.76 µM (active) in assay [7]; 49.4 µM (active) and 43.6 µM (active) and inactive in assay [10]; 11 µM (active) in assay [11]. Further, the Potency is 3.12 µM (active) and 7.76 µM (active) and 6.92 µM (active) in [13]; 44.1 µM (active) and inactive in [17]. Moreover, in assay [5], the activity change, positive = activation was -72.1% (inactive) and -45.5% (inactive) and -63.4% (inactive).

Consider `N[C@@H](Cc1cc(I)c(Oc2ccc(O)c(I)c2)c(I)c1)C(=O)O`, for which the Potency entry in assay [1], in assay [3], in assay [6], in assay [7], in [8] and in assay [9] was “inactive” in each case. For the same compound, the Potency result in [10], in assay [11], in assay [12], in assay [14], in assay [15] and in [16] was “inactive” throughout. The Potency result in assay [20] and in assay [17] was “inactive” throughout. The compound was called inactive in assay [19]. Moreover, in assay [13], the max response is -20.1% (inactive) and -17.6% (inactive).

`C=C(CC(=O)O)C(=O)O`: the Potency result in [1], in [2], in [3], in assay [6], in [7] and in assay [8] was “inactive” throughout. Besides, the Potency entry in assay [9], in [10], in assay [11], in assay [12], in [14] and in [15] was “inactive” each time. Besides, the Potency entry in [16], in assay [20], in assay [17] and in assay [18] was “inactive” throughout. For the same compound, the max response in [13] was 2.09% (inactive) and -0.881% (inactive).

Consider `COc1c2ccoc2cc2oc(=O)ccc12`, for which the Potency entry in assay [1], in [2], in assay [3], in assay [6], in [7] and in assay [8] was “inactive” each time. Further, the Potency entry in assay [9], in assay [10], in assay [11], in assay [12], in [14] and in assay [15] was “inactive” each time. In addition, the Potency entry in [16], in [17] and in [18] was “inactive” in each case. Besides, in assay [19], the outcome was inactive. Moreover, the max response in [13] was -25.5% (inactive) and -38.4% (inactive).

With `COc1ccc(N)c(OC)c1`, the Potency result in assay [1], in assay [3], in assay [6], in assay [7], in assay [8] and in assay [9] was “inactive” each time. The Potency entry in [10], in assay [11], in assay [12], in assay [14], in [15] and in assay [16] was “inactive” in each case. Besides, the Potency entry in [20], in [17] and in assay [18] was “inactive” throughout. In assay [19], the call was inactive. The max response in assay [13] was -8.13% (inactive) and -8.26% (inactive).

Regarding `OCc1ccc(Cl)cc1Cl`, the Potency result in assay [1], in assay [2], in [3], in [6], in assay [7] and in assay [8] was “inactive” throughout. In addition, the Potency entry in [9], in assay [10], in [11], in [12], in assay [14] and in assay [15] was “inactive” throughout. Also, the Potency result in assay [16], in assay [20], in assay [17] and in assay [18] was “inactive” in each case. In assay [19], the call was inactive. The max response in [13] is 3.27% (inactive) and 4.82% (inactive).
